“And” between values parts separate entries of the source, which are not always exact repeats. Equal entries are not always repeated. Out of some 5,500 compounds screened, about 2,000 (36%) were called active. Another 18% or so got no clear call; they are omitted. Rule as the data show it: active = normalized growth mostly below about 0.91 (no sharp cut-off); inconclusive = no clear call, values can overlap the other calls; inactive = mostly above about 0.92. The list shows a part of the results.
Assay: chemical genetic growth profiling, strain panel (AID 1159580);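 also: tested at 20 µM; growth read once vehicle control cultures reached saturation at 30 °C; 1 = growth at the plate median or of vehicle wells; lower values mean less growth of the strain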
Conditions: S. cerevisiae deletion strains, growth OD

Measured: normalized growth

CN(C)C(=O)Nc1ccc(Cl)c(Cl)c1
inactive: locus YAL013W, strain DEP1, stronger effect = lower value 0.992 | locus YAL021C, strain ccr4, stronger effect = lower value 0.964 | locus YAL026C, strain drs2, stronger effect = lower value 0.97 | locus YAL030W, strain snc1, stronger effect = lower value 0.987 | locus YBL061C, strain skt5, stronger effect = lower value 0.991 | locus YBR009C, strain hhf1, stronger effect = lower value 0.926 | locus YBR021W, strain FUR4, stronger effect = lower value 0.904 | locus YBR023C, strain chs3, stronger effect = lower value 0.983 | locus YBR171W, strain sec66, stronger effect = lower value 1.01 | locus YBR229C, strain ROT2, stronger effect = lower value 1 | locus YBR231C, strain swc5, stronger effect = lower value 1.01 | locus YBR279W, strain paf1, stronger effect = lower value 0.97 | locus YCL011C, strain gbp2, stronger effect = lower value 0.954 | locus YCL016C, strain dcc1, stronger effect = lower value 0.974 | locus YCL029C, strain bik1, stronger effect = lower value 1.01 | locus YCL061C, strain MRC1, stronger effect = lower value 0.958 | locus YCL069W, strain vba3, stronger effect = lower value 0.994 | locus YCR088W, strain abp1, stronger effect = lower value 0.991 | locus YDL005C, strain med2, stronger effect = lower value 1 | locus YDL035C, strain GPR1, stronger effect = lower value 0.983 | locus YDL040C, strain nat1, stronger effect = lower value 0.991 | locus YDL074C, strain BRE1, stronger effect = lower value 0.899 | locus YDL101C, strain DUN1, stronger effect = lower value 0.999 | locus YDL134C, strain PPH21, stronger effect = lower value 0.986 | locus YDL185W, strain tfp1, stronger effect = lower value 1.02 | locus YDL192W, strain arf1, stronger effect = lower value 1 | locus YDR001C, strain nth1, stronger effect = lower value 0.99 | locus YDR069C, strain doa4, stronger effect = lower value 0.987 | locus YDR101C, strain arx1, stronger effect = lower value 1 | locus YDR137W, strain rgp1, stronger effect = lower value 1.03 | locus YDR150W, strain NUM1, stronger effect = lower value 0.993 | locus YDR159W, strain sac3, stronger effect = lower value 0.989 | locus YDR162C, strain NBP2, stronger effect = lower value 0.948 | locus YDR195W, strain ref2 1.1 | locus YDR297W, strain sur2, stronger effect = lower value 0.98 | locus YDR318W, strain mcm21, stronger effect = lower value 0.994 | locus YDR334W, strain swr1, stronger effect = lower value 1.01 | locus YDR335W, strain msn5, stronger effect = lower value 0.994 | locus YDR388W, stronger effect = lower value 0.992 | locus YDR392W, strain spt3, stronger effect = lower value 0.888 | locus YDR502C, strain sam2, stronger effect = lower value 0.989 | locus YEL003W, strain gim4, stronger effect = lower value 0.997 | locus YEL037C, strain rad23, stronger effect = lower value 0.993 | locus YEL061C, strain CIN8 (second series), stronger effect = lower value 1.01 | locus YEL061C, strain CIN8, stronger effect = lower value 0.998 | locus YER015W, strain faa2, stronger effect = lower value 0.968 | locus YER016W, strain bim1, stronger effect = lower value 0.992 | locus YER110C, stronger effect = lower value 1.01 | locus YER111C, strain swi4, stronger effect = lower value 1.02 | locus YER155C, strain BEM2 (second series), stronger effect = lower value 0.944 | locus YER155C, strain BEM2, stronger effect = lower value 1.01 | locus YER167W, strain BCK2, stronger effect = lower value 1 | locus YFR010W, strain ubp6, stronger effect = lower value 0.994 | locus YGL078C, strain dbp3, stronger effect = lower value 1.01 | locus YGL086W, strain mad1, stronger effect = lower value 0.997 | locus YGL167C, strain pmr1, stronger effect = lower value 0.988 | locus YGL173C, strain kem1, stronger effect = lower value 0.993 | locus YGL227W, strain vid30, stronger effect = lower value 0.995 | locus YGL240W, strain doc1, stronger effect = lower value 0.967 | locus YGL248W, strain PDE1, stronger effect = lower value 0.987 | locus YGL253W, strain hxk2, stronger effect = lower value 0.951 | locus YGR078C, strain PAC10, stronger effect = lower value 0.982 | locus YGR135W, strain pre9, stronger effect = lower value 0.98 | locus YGR229C, strain SMI1, stronger effect = lower value 0.942 | locus YGR252W, strain gcn5, stronger effect = lower value 0.807 | locus YHR013C, strain ard1, stronger effect = lower value 0.995 | locus YHR027C, strain rpn1, stronger effect = lower value 1.02 | locus YHR030C, strain SLT2, stronger effect = lower value 1.01 and 0.992 | locus YHR079C, strain IRE1 (second series), stronger effect = lower value 0.992 | locus YHR079C, strain IRE1, stronger effect = lower value 0.985 | locus YHR094C, strain hxt1, stronger effect = lower value 1 | locus YHR129C, strain ARP1, stronger effect = lower value 0.984 | locus YHR142W, strain chs7, stronger effect = lower value 0.887 | locus YHR200W, strain rpn10, stronger effect = lower value 0.991 | locus YIL066C, strain RNR3, stronger effect = lower value 0.981 | locus YIL073C, strain SPO22, stronger effect = lower value 0.981 | locus YIL125W, strain kgd1, stronger effect = lower value 1 | locus YIR030C, strain dcg1, stronger effect = lower value 1 | locus YJL092W, strain hpr5, stronger effect = lower value 0.982 | locus YJL095W, strain BCK1 (second series), stronger effect = lower value 1 | locus YJL095W, strain BCK1, stronger effect = lower value 0.96 and 0.984 | locus YJL115W, strain asf1, stronger effect = lower value 1 | locus YJL129C, strain trk1, stronger effect = lower value 0.984 | locus YJL134W, strain LCB3, stronger effect = lower value 0.996 | locus YJL154C, strain vps35, stronger effect = lower value 0.997 | locus YJL164C, strain tpk1, stronger effect = lower value 0.952 | locus YJL166W, strain qcr8, stronger effect = lower value 0.976 | locus YJL168C, strain set2, stronger effect = lower value 1 | locus YJL187C, strain SWE1 (second series), stronger effect = lower value 0.999 | locus YJR043C, strain POL32, stronger effect = lower value 0.88 | locus YJR066W, strain TOR1, stronger effect = lower value 0.93

From PubChem BioAssay AID1159580 (chemical genetic matrix, 2015)
